Rows were chosen to be rich in hits. Some 18% of all compounds tested hit in one or more screens of this group.
IL-1B inflam inh = qHTS for Inhibitors of Inflammasome Signaling: IL-1-beta AlphaLISA Primary Screen; hit rate 4.7% among 360,000; THP-1 LPS/ATP IL-1B secretion, AlphaLISA, 16 h; stronger effect = lower value; AID 743279, 2014; activity change, % at 57.5 µM; in the data active means activity change below about -50%; inconclusive means mostly about -30% to -49%
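Secreted IL-1B measured by AlphaLISA bead assay after 16 h compound exposure of THP-1 cells; compounds (final up to 57.5 uM) added 1 h before LPS (250 ng/mL) and ATP (1.25 mM) stimulation; lower signal means less secretion.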
RORg inh = qHTS for inhibitors of ROR gamma transcriptional activity. Drosophila S2 Gal4-RORgamma UAS-luciferase reporter, 20 h. Potency, µM (doses to about 53.6 µM), for inactives: top-dose activity change, negative = inhibition, hits mostly inhibitors. hit rate 5.4% among 310,000; further: potency means the concentration at half of the fitted maximal effect; nearly all actives have a fitted effect of over 60% in size
Target sequence (P51450 whole entry, looked up, the tested form may be a part): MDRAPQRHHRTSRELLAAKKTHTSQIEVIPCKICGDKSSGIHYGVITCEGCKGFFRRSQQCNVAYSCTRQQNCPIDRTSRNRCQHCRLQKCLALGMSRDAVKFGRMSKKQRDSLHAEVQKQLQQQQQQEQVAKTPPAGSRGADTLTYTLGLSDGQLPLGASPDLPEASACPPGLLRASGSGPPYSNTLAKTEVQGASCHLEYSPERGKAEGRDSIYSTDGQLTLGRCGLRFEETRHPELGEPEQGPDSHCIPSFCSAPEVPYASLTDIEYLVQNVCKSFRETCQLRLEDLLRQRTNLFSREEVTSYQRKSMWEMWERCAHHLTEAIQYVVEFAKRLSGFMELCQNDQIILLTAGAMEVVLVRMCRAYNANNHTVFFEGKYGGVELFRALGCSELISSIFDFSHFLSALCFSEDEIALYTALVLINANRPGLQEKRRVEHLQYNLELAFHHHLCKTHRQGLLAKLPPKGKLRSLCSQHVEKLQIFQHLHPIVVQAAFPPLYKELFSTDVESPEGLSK
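Stably transfected Drosophila Schneider cells are the test system, with ROR gamma fused to Gal4 and luciferase under UAS control; luminescence is read after 20 hr of 700 uM copper sulfate induction at ambient temperature.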
DT40 TDP1 no CPT = qHTS for Inhibitors of human tyrosyl-DNA phosphodiesterase 1 (TDP1): qHTS in cells in absence of CPT | Potency, µM (series often up to 46.2 µM), for the others: at the top dose activity change, negative = growth inhibition, actives largely listed as inhibitors | AID 686978, 2013 | hit rate 15% among 420,000 | DT40 Tdp1-/- hTDP1 cells, no CPT, ATP luminescence, 48 h; further: potency means the concentration at half of the fitted maximal effect; nearly all actives have a fitted effect of over 55% in size
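Growth kinetics read by CellTiter-Glo luminescence after ≥48 hr at 37 °C. Cells: DT40 Tdp1-/- stably carrying human TDP1, 400 per well, compound exposure in the absence of CPT (DMSO vehicle).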
LDHA block = qHTS assay for inhibitors of human lactate dehydrogenase; L-lactate dehydrogenase A chain (Homo sapiens), P00338; purified LDHA, NADH/diaphorase-resazurin fluorescence; stronger effect = lower value; hit rate 0.15% among 480,000; activity change, % (values are at about 110 or 230 µM); in the data active means activity change below about -30%; inconclusive means mostly about -25% to -30%;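 further: plate controls were DMSO wells for no effect and wells without enzyme for full effect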
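Remaining NADH was detected by diaphorase (0.133 mg/mL) converting 37 µM resazurin to fluorescent resorufin, read at 0 and 20 minutes. The preceding 5-minute room-temperature reaction used 2 nM LDHA, 0.2 mM sodium pyruvate and 0.06 mM NADH at pH 7.4.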
DT40 TDP1 CPT = qHTS for Inhibitors of human tyrosyl-DNA phosphodiesterase 1 (TDP1): qHTS in cells in presence of CPT; AID 686979, 2013; hit rate 12% among 420,000; chicken DT40 Tdp1-/-;hTDP1 cells + 20 nM CPT, ATP luminescence, 48 h; Potency, µM (top dose mostly 46.2 µM), without a hit: at the highest dose activity change, negative = growth inhibition, most hits filed as inhibitors; further: potency means the concentration at half of the fitted maximal effect; nearly all actives have a fitted effect of over 55% in size
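Chicken DT40 Tdp1-/- cells stably complemented with human TDP1 were seeded at 400 cells/well in medium containing 20 nM camptothecin, exposed to pin-transferred compounds, and grown at 37 °C for at least 48 hr. Viability was read as ATP luminescence.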
VP16 counter = VP16 counterscreen qHTS for inhibitors of ROR gamma transcriptional activity; Drosophila S2 Gal4-VP16 UAS-luciferase, luminescence, 20 h; Potency, µM (highest dose often 53.6 µM), for inactives: at the top dose activity, negative = inhibition, actives largely listed as inhibitors; hit rate 3.5% among 310,000;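 further: Gal4-VP16 expression switched on by copper sulfate through the metallothionein promoter; potency means the concentration at half of the fitted maximal effect; nearly all actives have a fitted effect of over 50% in size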
Numbers without * were called inactive; ? = inconclusive; / = not tested or not shown; ! = repeats disagree; [ ] = remark or other dose. Unless noted, the call rests on the fitted dose curve; in most records, active means well fitted curve in the direction sought with a large enough effect; inconclusive means small, poorly fitted or top-dose-only effect, or another doubt; inactive means no such curve, though single readings can be large; an effect the other way counts as inactive or inconclusive. Unless noted, on the % scale 0 is the no-effect control and ±100 the full control effect.

SMILES	IL-1B inflam inh	RORg inh	DT40 TDP1 no CPT	LDHA block	DT40 TDP1 CPT	VP16 counter
COc1ccc2c(C)c(CCC(=O)NCc3ccc4c(c3)OCO4)c(=O)oc2c1C	/	/	/	5	/	/
O=C1C2CC=CCC2C(=O)N1c1ccc(NCCc2ccccc2)c([N+](=O)[O-])c1 (stereo not drawn)	18	?	23µM*	-2	?	-24%
Nc1nccnc1C(=O)NCC(=O)NC1CC1	/	/	/	2	/	/
Cn1cccc1Cc1nnc(SCC(=O)Nc2ccccc2F)n1CCc1ccccc1	?	24%	-24%	-2	-27%	-4%
CCNC(=O)Cn1nc(C)c2c(C(=O)OC)cc(C3CC3)nc21	/	/	/	1	/	/
CCC(NC(=O)C1CCCO1)c1ccccc1OC(C)C (stereo not drawn)	/	/	/	0	/	/
CC(NC(=O)c1ccc(Cl)o1)c1nc(-c2ccc(F)cc2)no1 (stereo not drawn)	/	/	/	1	/	/
COc1ccc(/C=N/OCc2ccc(Cl)c(Cl)c2)c(OC)c1	/	/	/	14	/	/
COc1cccc(N2CCN(C(=O)CCCCCNc3nc(=S)[nH]c4ccccc34)CC2)c1	-175*	8.9µM*	9.2µM*	-5	4.6µM*	?
Cc1ccc(-n2nnc(-c3nsc(NC(=O)c4ccccc4C)n3)c2C)cc1Cl	/	/	6.5µM*	-6	5.2µM*	/
CN1CCCCC1=NCCn1cnc2c1c(=O)n(C)c(=O)n2C	/	/	/	4	/	/
CC(=O)C1=C(C)OC2(O)c3ccccc3C(=O)C12O (stereo not drawn)	12	-3%	18µM*	3	?	5%
C/C=C/c1ccc(OCC(O)CN(C)Cc2ccc(SC)cc2)c(OC)c1 (stereo not drawn)	?	-20%	23µM*	-9	?	-10%
O=C(CCc1ccc(S(=O)(=O)N2CCOCC2)cc1)Nc1nccs1	18	19%	-17%	-7	-16%	-10%
O=C(Nc1ccc(N2CCN(C(=O)c3cccs3)CC2)cc1)c1ccccc1F	-62*	-17%	18µM*	-2	?	4%
O=C(Nc1sc2c(c1C(=O)NCCO)CCCC2)c1ccco1	-59*	1%	-5%	-17	-7%	1%
COc1ccc(-c2cc3nc(C)cc(N4CCN(C(=O)c5ccco5)CC4)n3n2)cc1	-29	/	12µM*	-5	21µM*	/
Cc1ccc2sc(N(CCCN(C)C)C(=O)c3ccc(S(=O)(=O)N4CCc5ccccc5C4)cc3)nc2c1C	-82*	/	4.1µM*	-6	4.6µM*	/
CN(C)c1cccc(CNC(=O)c2csc([C@@H]3O[C@H](CO)[C@@H](O)[C@H]3O)n2)c1	13	/	12µM*	2	13µM*	/
CCN(c1ccccc1)S(=O)(=O)c1ccc(OC)c(NC(=O)C2CC(=O)N(Cc3ccccc3)C2)c1 (stereo not drawn)	-54*	?	?	-3	?	-12%
Cc1ccccc1CN1C(=O)C(C)S/C1=N/N=C/c1ccco1 (stereo not drawn)	-8	8%	?	-13	-12%	1%
CC(=O)c1ccc(N2C(=O)N(Cc3cccc(C(F)(F)F)c3)c3ccccc3S2(=O)=O)cc1	/	/	15µM*	-1	16µM*	/
CN(C(=O)c1cc2ccccc2o1)C(c1cccc(F)c1)c1ccccn1 (stereo not drawn)	/	/	/	3	/	/
C=CCN(Cc1cccs1)C(=O)C1CCC1	/	/	/	-11	/	/
CCOc1ccc(CN2CCNC(=O)C2CC(=O)NCc2ccccn2)cc1 (stereo not drawn)	21	11µM*	-3%	13	-1%	-7%
SMILES	IL-1B inflam inh	RORg inh	DT40 TDP1 no CPT	LDHA block	DT40 TDP1 CPT	VP16 counter
CN(C)C(=O)CCC(=O)N1CCCC(N2CCN(c3cccc(C(F)(F)F)c3)CC2)C1 (stereo not drawn)	12	-28%	-19%	-4	4%	0%
O=C(CC1C=CCC1)Nc1ccc(SC2CCCC2)cc1 (stereo not drawn)	/	/	/	1	/	/
CC1(C)C2CC=C(/C=N/NC(N)=O)C1C2 (stereo not drawn)	/	/	/	-3	/	/
CSc1ccc(/C=C/c2nc(N)nc(-c3ccccc3O)n2)cc1	/	/	/	-3	/	/
S=C(N/N=C1/CCCCc2ccccc21)NC1CCCCC1	/	/	/	5	/	/
COc1cccc(C(=O)N2CCC(C(=O)c3ccc4c(c3)OCCO4)CC2)c1OC	/	/	/	-2	/	/
CCCC(=O)NC(c1ccc(C(C)C)cc1)c1ccc2cccnc2c1O (stereo not drawn)	146	2.2µM*	2.3µM*	3	5.2µM*	2.8µM*
Cc1ccn2c(=O)c(C(=O)NC(C)c3ccccc3)c(O)nc2c1 (stereo not drawn)	/	/	23µM*	2	?	/
CCCn1c2ccccc2c2cnn(CC(=O)OC)c(=O)c21	5	3%	-26%	-5	4%	8%
CC(C)C(=O)N1CCC(C(=O)NCC2(c3ccccc3)CC2)CC1	/	/	/	-3	/	/
Cc1cc(C)n2c(SCc3ccc(Cl)cc3Cl)nnc2n1	-2	-1%	18µM*	2	?	?
N#C/C(=C(\O)c1ccco1)c1ccccn1	-17	?	8%	-3	14%	?
C=CCn1c(SCc2c(C(=O)OC)sc(N)c2C(=O)OC)nnc1-c1ccc(Br)cc1	-10	-29%	18µM*	-5	?	-10%
COc1ccc(S(=O)(=O)N2CCN(CCOc3ccccc3Cl)CC2)cc1OC	-16	/	?	-4	23µM*	/
O=C(Nc1ccccc1Cl)c1nn(Cc2ccccc2)c(=O)c2ccccc12	/	/	/	-2	/	/
COc1cccc(NC(=O)C(C)n2c(=O)cc(C(F)(F)F)c3c(C)nn(C)c32)c1 (stereo not drawn)	/	/	18µM*	5	16µM*	/
O=C(CC1N=C2c3ccccc3N=C(SCc3ccccc3F)N2C1=O)NCc1ccc2c(c1)OCO2 (stereo not drawn)	/	/	?	6	18µM*	/
O=C(CCc1ncc(-c2c(F)cccc2F)o1)Nc1ccccc1F	/	/	/	11	/	/
COc1ccc2c(C)nc(Nc3nc4ccccc4c(=O)[nH]3)nc2c1	/	/	/	-9	/	/
Cc1ccc(O)c(NC(=O)c2cc3nc4c(c(C(F)(F)F)n3n2)CCc2ccccc2-4)c1	-51*	-12%	23µM*	-1	?	-1%
O=C(Nc1nnc(Cc2ccccc2)s1)c1ccco1	1	?	-6%	-3	-7%	23%
CCCC(O)(CCC)C(=O)NN(C(=O)CCl)c1ccccc1	?	?	10µM*	0	12µM*	-20%
Cc1ccc(S(=O)(=O)NCCC(=O)Nc2ccc(C)cc2C(=O)c2ccccc2)cc1	-9	32%	21µM*	-1	?	-8%
